# The supplement of paper PMC9844399
# Structures can show the parent of a compound that is named as a salt.
# System: HeLa
# Assay: nuclear count per well, robust Z-score vs DMSO; higher = more cells (less toxicity)
# Conditions: 10 µM; 6 h
# 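Wherever MALAT1 nuclear FISH intensity, robust Z-score vs DMSO is given: High-content confocal imaging of branched-DNA amplified FISH in 384-well plates, Hoechst-defined nuclei, score is well value minus plate DMSO median over DMSO robust SD, four wells per compound.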
# 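Wherever nuclear count per well, robust Z-score vs DMSO is given: Hoechst-stained nuclei counted by automated confocal imaging of four fields per well in 384-well plates, with the robust Z-score based on the per-plate DMSO median and robust SD.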
row,Compound,nuclear count per well
1,CC(/C=C/c1cccc(Oc2ccc(F)cc2)c1)N(O)C(N)=O (stereo not given),0.056
2,CCCCCCCC/C=C\CCCCCCCC(=O)OC[C@H](CO)OC(C)=O [1-Oleoyl 2-acetyl-glycerol],0.105
3,Cc1ccc(S(=O)(=O)N[C@@H](Cc2ccccc2)C(=O)CCl)cc1 [Tosyl-Phe-CMK (TPCK)],-3.24
4,CC[C@H](CO)Nc1nc(NCc2ccccc2)c2ncn(C(C)C)c2n1 [Roscovitine],-0.656
5,COc1ccc(O)cc1 [Mequinol],0.211
6,CCCCC/C=C\C/C=C\C/C=C\C/C=C\CCCC(=O)O[C@@H](CO)COCCCCCCCCCCCCCCCC [1-Hexadecyl-2-arachidonoyl-glycerol],0.524
7,CCC[C@H](N[C@H]1CCc2cc(F)cc(F)c2C1)C(=O)Nc1cn(C(C)(C)CNCC(C)(C)C)cn1,2.56
8,CCCCc1ncc(/C=C(\Cc2cccs2)C(=O)O)n1Cc1ccc(C(=O)O)cc1 [Eprosartan Mesylate],1.34
9,O=C(O)CNC(=O)C(CS)Cc1ccccc1 (stereo not given) [Thiorphan],-0.172

# System: HeLa
# Assay: MALAT1 nuclear FISH intensity, robust Z-score vs DMSO; higher = more nuclear MALAT1 lncRNA, active = -3 or less
# Conditions: 10 µM; 6 h
row,Compound,MALAT1 nuclear FISH intensity
1,CC1=C(CC(=O)O)c2cc(F)ccc2/C1=C\c1ccc([S+](C)[O-])cc1 (stereo not given) [Sulindac],-0.159 (inactive)
2,CC(C)C[C@H](NC(=O)[C@@H](O)[C@H](N)Cc1ccccc1)C(=O)O [Bestatin],-0.377 (inactive)
3,COc1cc(Br)c(Nc2nc(-c3c(C)nc4ncccn34)cs2)c(Br)c1,4.09 (inactive)
4,CC(O)(P(=O)(O)O)P(=O)(O)O [Etidronate Disodium],-0.936 (inactive)
5,COc1nc(N)nc2c1ncn2[C@@H]1O[C@H](CO)[C@@H](O)[C@@H]1O [Nelarabine],0.301 (inactive)
6,C[C@H]1CC[C@@]2(OC1)O[C@H]1C[C@H]3[C@@H]4CC[C@@H]5C[C@@H](O[C@@H]6O[C@H](CO)[C@H](O)[C@H](O)[C@H]6O[C@@H]6O[C@H](CO)[C@@H](O)[C@H](O)[C@H]6O)CC[C@]5(C)[C@H]4CC[C@]3(C)[C@H]1[C@@H]2C [Timosaponin A-III],-0.716 (inactive)
7,CCN(CCO)CCCC(C)Nc1ccnc2cc(Cl)ccc12 (stereo not given) [Hydroxychloroquine Sulfate],-0.075 (inactive)
8,Cc1cccc(Nc2nc(-c3ccncc3)cs2)c1,-0.461 (inactive)
9,"CCCCCC(=O)/C=C/C=C\CCCCCCCC(=O)O [13-Keto-octadeca-9Z,11E-dienoic acid]",-0.299 (inactive)
10,NC(=S)NCCC[C@H](N)C(=O)O [Thiocitrulline [L-Thiocitrulline]],-2.41 (inactive)
11,Cc1c(-c2ccccc2)oc2c(C(=O)OCCN3CCCCC3)cccc2c1=O,-0.0194 (inactive)
12,CN(C)CCC(c1ccc(Br)cc1)c1ccccn1 (stereo not given) [Brompheniramine Maleate],0.169 (inactive)
13,Cc1c2oc3c(C)ccc(C(=O)N[C@@H]4C(=O)N[C@H](C(C)C)C(=O)N5CCC[C@H]5C(=O)N(C)CC(=O)N(C)[C@@H](C(C)C)C(=O)O[C@@H]4C)c3nc-2c(C(=O)N[C@@H]2C(=O)N[C@H](C(C)C)C(=O)N3CCC[C@H]3C(=O)N(C)CC(=O)N(C)[C@@H](C(C)C)C(=O)O[C@@H]2C)c(N)c1=O [Actinomycin D],-6.35 (active)
14,CC[C@@H]([C@H](C)O)n1ncn(-c2ccc(N3CCN(c4ccc(OC[C@@H]5CO[C@@](Cn6cncn6)(c6ccc(F)cc6F)C5)cc4)CC3)cc2)c1=O [Posaconazole],-0.761 (inactive)
15,c1ccc(-c2ccc(CNc3nc(-c4ccccn4)nnc3-c3ccccc3)cc2)cc1,2.99 (inactive)
16,O=C1CN2Cc3c(ccc(Cl)c3Cl)N=C2N1 [Anagrelide],0.344 (inactive)
17,C[C@H](N)[C@H](O)c1cccc(O)c1 [Metaraminol Bitartrate],0.361 (inactive)
18,COc1cc2c3cc1Oc1c(OC)c(OC)cc4c1[C@@H](Cc1ccc(OC(=O)c5ccc([N+](=O)[O-])cc5)c(c1)Oc1ccc(cc1)C[C@@H]3N(C)CC2)N(C)CC4,1.07 (inactive)
19,O=C(CCCN1CC=C(n2c(=O)[nH]c3ccccc32)CC1)c1ccc(F)cc1 [Droperidol],2.02 (inactive)
20,CC(=O)NC[C@H]1CN(c2ccc(N3CCOCC3)c(F)c2)C(=O)O1 [Linezolid],-1.13 (inactive)
21,CC(=Cc1ccc(C(=O)O)cc1)c1ccc2c(c1)C(C)(C)CCC2(C)C,-0.412 (inactive)
